Bioassay records deposited in PubChem by The Scripps Research Institute Molecular Screening Center.
TbREL1 inh: TbREL1 RNA ligase inhibitors, primary screen, biochemical, FRET fluorescence; RNA-editing ligase 1, mitochondrial (Trypanosoma brucei brucei), P86926; TbREL1 RNA ligation; inhibition, % at 9.66 µM; 89,000 tested, 0.49% active;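 active = inhibition above the mean inhibition across all screened compounds plus 3 SD, cut at about 11% in these data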;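 also: 0% = plate median of test wells and 100% = NSC42067 control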
Target sequence (P86926 whole entry, looked up): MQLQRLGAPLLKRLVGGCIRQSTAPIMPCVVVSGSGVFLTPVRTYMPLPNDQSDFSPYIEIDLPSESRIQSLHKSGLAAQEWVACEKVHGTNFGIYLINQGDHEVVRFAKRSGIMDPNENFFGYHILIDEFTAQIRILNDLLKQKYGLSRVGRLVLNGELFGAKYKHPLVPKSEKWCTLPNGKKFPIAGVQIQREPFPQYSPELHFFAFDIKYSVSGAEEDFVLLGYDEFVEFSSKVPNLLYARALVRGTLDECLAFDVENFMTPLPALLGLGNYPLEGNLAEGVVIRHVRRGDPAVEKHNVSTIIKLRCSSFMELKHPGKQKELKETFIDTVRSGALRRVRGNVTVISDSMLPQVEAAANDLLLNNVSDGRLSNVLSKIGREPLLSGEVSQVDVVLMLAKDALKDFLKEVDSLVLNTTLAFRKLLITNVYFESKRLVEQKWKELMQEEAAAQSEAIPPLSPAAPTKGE
* = called active by the depositor. The sample as a whole holds a higher share of hits than the screen did.

SMILES | TbREL1 inh
CCCOc1ccc(-c2nc(CSCC(=O)NC3CC3)c(C)o2)cc1 | -5
O=C1CSc2ccc(C(=O)N3CCCC(C(=O)N4CCCCC4)C3)cc2N1 (stereo unspecified) | -2
Cc1occc1C(=O)N/N=C/C(Br)=C/c1ccccc1 | 11*
COc1cc(OC)c(-c2c3cc(O)c(=O)cc-3oc3cc(O)c(O)cc23)cc1OC | 20*
Cc1ccc(-c2c(NC(=O)Nc3ccccc3)nc3ncccn23)cc1 | -2
Oc1ccc(CNc2cccc(F)c2)c2cccnc12 | 11
Cc1ccc(-n2c(SCC(=O)NN=Cc3c[nH]c4ccccc34)nnc2-c2ccccc2)cc1 | 1
COC(=O)CCc1c[nH]c2ccc([N+](=O)[O-])cc12 | 4
O=C(C1CCCN1S(=O)(=O)c1ccc([N+](=O)[O-])cc1)N1CCN(c2ccccc2)CC1 (stereo unspecified) | 1
COC(=O)CCCn1cc(CN2CC(N3CCN(CCN(C)C)CC3)CS2(=O)=O)nn1 (stereo unspecified) | 2
O=C(CSc1nnc(Cn2c(=O)sc3ccccc32)n1-c1ccccc1)N1CCCCCC1 | 12*
O=C(OCC#CCSc1nnc(-c2cccc3ccccc23)o1)c1csc2ccccc12 | 0
Cc1cc(C(N)=O)c2ccccc2n1 | 4
O=c1cc(-c2ccc(O)c(O)c2)oc2cc(O)c([C@@H]3O[C@H](CO)[C@@H](O)[C@H](O)[C@H]3O)c(O)c12 | 48*
CN1CCN(CCOc2ccc(Cl)c(Cl)c2)CC1 | 7
O=[N+]([O-])c1ccc(N2CCCC2)cc1NC1CC1 | 0
CCN1C(=NCc2ccco2)N[C@@H](c2cccc(C(F)(F)F)c2)C(C(=O)OC)=C1C | 4
Cc1ccc(C(=O)n2ccc3ccc(-c4ccc5ccn(Cc6ccccc6)c5c4)cc32)cc1 | 3
C=CC[C@@H](Cc1ccc(F)cc1)C(=O)OC[C@@H]1CCCN1C(=O)[C@H](CC=C)CC(=O)N[C@H](CO)Cc1ccccc1 | 23*
CC(=O)c1cccc(NC(=O)C2(C)Cc3c(-c4cccc(C(N)=O)c4)ccnc3O2)c1 (stereo unspecified) | 3
O=C(NN1C(=O)/C(=C/C=C/c2ccco2)SC1=S)c1ccccc1O | 86*
C=CC(=O)Nc1ccc(N(C)c2ccnc(Nc3ccc(N4CCN(C)CC4)cc3)n2)cc1 | 12*
CN(CCc1ccccn1)C(=O)c1ccc2c(c1)ncn2C1CCCCC1 | -4
C=CC[C@@H](Cc1ccc(F)cc1)C(=O)OC[C@@H]1CCCN1C(=O)[C@@H](CC=C)CC(=O)NCCO | -2
O=C(c1cc([N+](=O)[O-])cc([N+](=O)[O-])c1)N1CCN(Cc2ccc3c(c2)OCO3)CC1 | -2
SMILES | TbREL1 inh
Cc1ccc(OCCOCCN2CCN(C)CC2)c(C(C)(C)C)c1 | -1
O=C(Nc1ccc(C(O)(C(F)(F)F)C(F)(F)F)cc1)c1ccc(Cl)cc1 | 4
CCN(C(=O)COC(=O)c1cc(OC)c(OC)cc1[N+](=O)[O-])C1CCS(=O)(=O)C1 (stereo unspecified) | 0
CCOc1ccc(C(=O)Cc2ccc3oc(C(=O)O)cc3c2)c(O)c1 | -2
Cc1ccccc1CN1CCCCC(NC(=O)Cc2cccs2)C1=O (stereo unspecified) | -3
C=C(C)CSc1nnc(-c2cc(-c3ccccc3)n[nH]2)n1N | 2
CCCCCCCCCn1cc(C(C)=O)c(=O)[nH]c1=O | 19*
COc1ccc(-c2c(O)c(C#N)c(-c3ccccc3)n(-c3ccc(OC)cc3)c2=O)cc1 | -4
COC(=O)[C@H](Cc1ccc(O)cc1)NC(=O)Cn1ccc(NC(=O)OCc2ccccc2)nc1=O | 0
COc1cccc(C(=O)NCCN2C(=O)C3C4C=CC(C4)C3C2=O)c1 (stereo unspecified) | -3
Cc1cccc(C)c1N1C(=O)CC(N2CCN(S(=O)(=O)c3ccccc3F)CC2)C1=O (stereo unspecified) | 3
Cc1ccc(C)c(OCCCNCc2ccccc2)c1 | 10
CCCN(CC1CC1)C(=O)c1ccc(CNC(=O)c2cccc(Br)c2)cc1 | 1
Cc1ccc2nsnc2c1NC(=O)Cc1ccc(Cl)cc1 | -1
N#Cc1c(Cl)c(Cl)c2nnc(-c3ccc(Br)cc3)n2c1Cl | 16*
C#CCNC(=O)c1cnn(-c2ccccc2)c1N | -1
Cc1c(NC(=O)CN2CCN(c3ccccc3)CC2)c(=O)n(-c2ccccc2)n1C | 3
COc1cc(C(=O)O)ccc1OCc1ccccc1 | 3
COc1ccc(CN(C)C(=O)c2ccc3ccccc3n2)cc1F | -2
CCOC(=O)C1CCN(C(=O)C(C)(C)NC(=O)Nc2ccc(OC)c(Cl)c2)CC1 | -3
Cc1c(NC(=O)CN2CC(C)OC(C)C2)c(=O)n(-c2ccccc2)n1C (stereo unspecified) | 13*
Nc1nc(Nc2cccc(Cl)c2)nc(NCc2ccco2)c1[N+](=O)[O-] | 11*
O=C(Nc1ccc(Oc2ccccc2)cc1)C1CCCN1S(=O)(=O)c1cccc2cccnc12 (stereo unspecified) | 6
O=C(Nc1ccc(F)c(Cl)c1)c1ccccc1 | 0
O=C1CCC[C@H]2C[C@H](NCc3ccc(Br)cc3)CC[C@]23CCCN13 | -2
SMILES | TbREL1 inh
Cc1cccc(C(=O)Oc2ccc(/C=N/NC(=O)c3ccc(O)cc3)cc2)c1 | -4
CC(=O)Nc1ccc(S(=O)(=O)N2CCN(c3ccc(C(C)=O)cc3)CC2)cc1 | 5
COc1cccc(NC(=O)CSCC(=O)Nc2ccccc2)c1 | -1
O=S(=O)(c1ccc(Cl)cc1)N1CCN(c2nc(C(F)(F)F)nc3ccccc23)CC1 | 0
CC(=O)N1CCc2cc(S(=O)(=O)NC3CCN(C(=O)OCc4ccccc4)CC3)ccc21 | -1
Cc1ccccc1CN1CCCCC(NC(=O)c2cc(-c3ccccc3)no2)C1=O (stereo unspecified) | -1
O=C(O[C@H]1CC[C@@]23CCCN2C(=O)CCC[C@H]3C1)N1CCN(c2ccccc2)CC1 | 8
CCOc1ccc(-n2c(SCC(=O)c3ccccc3Cl)nnc2-c2ccncc2)cc1 | 5
O=C(c1cc(Cl)ccc1F)N1CCCC(c2nc(-c3cccs3)no2)C1 (stereo unspecified) | -2
COC(=O)CSc1nnc(-c2ccc(NS(=O)(=O)c3c(C(C)C)cc(C(C)C)cc3C(C)C)cc2)o1 | 3
Nc1[nH]c(C(=O)c2ccccc2)c(-c2ccc(Br)cc2)c1C(=O)NCCCN1CCOCC1 | 5
CC(=O)CCc1ccc(OCCCCN2CCC(Cc3ccccc3)CC2)cc1 | 1
CN(C)c1ncc(C2=C(Cl)C(=O)C(N3CCCC3)=C(Cl)C2=O)s1 | 69*
CC(=O)c1ccc(N2CCN(S(=O)(=O)c3ccc4c(c3)C(Cl)(Cl)C(=O)N4)CC2)cc1 | 11*
O=C(CSc1nnc(-c2cccnc2)n1C1CCCCC1)N1CCCC1 | 7
O=C(O)c1ccc(CSc2nnc(-c3ccncc3)n2-c2ccc(Br)cc2)cc1 | 9
CC(=O)Nc1ccc(NC(=O)c2cccc3ccccc23)cc1 | 3
CCC(=O)N1CCc2cc(Br)c(S(=O)(=O)NCCCN(C)Cc3ccccc3)cc21 | 5
COc1ccc(-n2c(SCC(=O)Nc3ccc4c(c3)OCO4)nc3sc4c(c3c2=O)CCCC4)cc1 | 2
CN(C(=O)COC(=O)c1cc([N+](=O)[O-])ccc1N1CCOCC1)C1CCCCC1 | -2
CN(Cc1ccccc1F)C(=O)C1CCC(CNS(=O)(=O)c2cccc3cccnc23)CC1 (stereo unspecified) | 1
